Screens (PubChem BioAssay)
Compounds with a hit are over-represented: about 2.4% of the library has one in this group of screens.
M1 ag parental: counter-screen for M1 agonists: effect in parental CHO-K1 cells | Fluo-8 calcium fluorescence; scaled to maximal ATP response, vehicle zero | activation, % at 3 µM | hit rate 0.48% among 360,000 | AID 602248, 2012; in the data active = activation above about 15%;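 also: untransfected CHO-K1 host cells lacking M1 receptor as counterscreen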
CHO-K1 Ca antag: M1 antagonist counterscreen hit in parental CHO-K1 cells | inhibition, % at 3 µM | ATP-induced calcium, Fluo-8 fluorescence | hit rate 0.6% among 360,000;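 active = inhibition above a per-plate cutoff, the plate's mean sample inhibition plus 3 SD, cut at about 24% in these data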;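 also: 0% = DMSO plus EC80 ATP and 100% = DMSO alone without ATP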
CHRM1 agonist: human M1 muscarinic receptor agonists, primary screen, Fluo-8 calcium fluorescence, CHO-K1 cells, HTS; CHO-K1 hM1, agonist mode; 0% DMSO, 100% acetylcholine EC100; hit rate 0.33% among 360,000; activation, % at 3 µM; AID 588814, 2011;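 active = activation above the run's mean compound activation plus 3 SD, cut at about 16% in these data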;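 also: peak over basal fluorescence ratio within a 140 s kinetic read after compound addition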
Target sequence (P11229 whole entry, looked up): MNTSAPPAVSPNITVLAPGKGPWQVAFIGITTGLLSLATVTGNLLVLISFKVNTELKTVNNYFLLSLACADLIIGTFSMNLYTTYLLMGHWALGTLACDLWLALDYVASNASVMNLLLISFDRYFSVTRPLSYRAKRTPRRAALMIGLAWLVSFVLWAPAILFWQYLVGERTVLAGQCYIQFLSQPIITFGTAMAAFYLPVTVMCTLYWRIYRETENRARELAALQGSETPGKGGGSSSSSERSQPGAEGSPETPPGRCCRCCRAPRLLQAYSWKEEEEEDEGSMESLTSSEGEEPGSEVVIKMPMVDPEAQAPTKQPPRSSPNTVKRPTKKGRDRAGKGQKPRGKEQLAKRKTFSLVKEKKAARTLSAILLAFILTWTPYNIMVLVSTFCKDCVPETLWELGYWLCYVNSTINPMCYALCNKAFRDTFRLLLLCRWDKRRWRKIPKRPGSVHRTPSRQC
CHO-K1 Ca PAM: nonselective calcium activators in parental CHO-K1 cells, primary screen, counter-screen for M1 PAM project, cell-based, Fluo-8 calcium fluorescence, full deck, 1536-well; ATP EC20; 0% at ATP EC20, 100% at ATP max; activation, % at 3 µM; hit rate 0.02% among 360,000; AID 602247, 2012;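 active = activation above the run cutoff, the mean activation of all test compounds plus 3 SD, cut at about 40% in these data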;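 also: peak over basal fluorescence ratio in a 140 s read after ATP addition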
M1 PAM: human M1 muscarinic receptor positive allosteric modulators, primary screen, CHO-K1 cells, Fluo-8 calcium fluorescence, 1536-well. Muscarinic acetylcholine receptor M1 (Homo sapiens), P11229. CHO-K1 hM1, ACh EC20; 0% = ACh EC20, 100% = maximal ACh. AID 588819, 2011. hit rate 0.088% among 360,000. activation, % at 3 µM; in the data active = activation above about 19%, passing the limit was not always enough
CHRM1 antagonist: human M1 muscarinic receptor antagonists, primary screen, CHO-K1 cells, Fluo-8 calcium fluorescence, 1536-well; hit rate 1.3% among 360,000; inhibition, % at 3 µM; CHO-K1 hM1, ACh EC80 antagonist; Muscarinic acetylcholine receptor M1 (Homo sapiens), P11229;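 active = percent inhibition above its own plate's cutoff, namely the mean of that plate's compound wells plus 3 SD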;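 also: peak over basal fluorescence ratio during 140 s after agonist addition; 0% = ACh EC80 plus DMSO and 100% = DMSO alone without agonist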
* = called active by the depositor.

SMILES | M1 ag parental | CHO-K1 Ca antag | CHRM1 agonist | CHO-K1 Ca PAM | M1 PAM | CHRM1 antagonist
O=C1CC(N2CCN(c3ccc(O)cc3)CC2)C(=O)N1Cc1cccs1 (centres undefined) | 1 | 3 | -4 | -2 | 3 | -6
O=C(COC(=O)Cc1ccsc1)NC(c1ccccc1)c1ccccc1 | 0 | 16 | -7 | -7 | 0 | -3
COc1ccc(NC(=O)c2cccc(N3C(=O)C4C5C=CC(C5)C4C3=O)c2)c(OC)c1 (centres undefined) | 2 | -12 | -2 | 4 | 1 | -6
CCOC(=O)N1CCC(NCCNC(=O)c2ccc(F)c(F)c2)CC1 | 1 | 3 | 64* | -18 | -31 | 74*
CC(Sc1nnc(C(C)Oc2ccccc2F)o1)C(=O)NCc1ccc2c(c1)OCO2 (centres undefined) | 0 | -6 | -4 | -12 | 3 | -3
CCCCN1CC(N2CCN(CCO)CC2)CS1(=O)=O (centres undefined) | 0 | 17 | 20* | 9 | 17 | -1
CCN1CCN(c2ccc(NC(=O)c3ccccc3F)cc2Cl)CC1 | 0 | 22 | -9 | -7 | -28 | 84*
c1ccc(CNc2nc(NCCOc3ccccc3)c3sccc3n2)cc1 | 35* | 28* | 19* | -9 | -28 | 43*
COCCN(C(=S)Nc1cc(C)cc(C)c1)C(C)c1ccco1 (centres undefined) | 1 | -11 | -3 | 19 | 26* | 0
CCOC(=O)Nc1ccc2c(c1)N(C(=O)CCN(C)C)c1ccccc1S2 | 0 | -4 | -5 | 20 | -22 | 51*
c1ccc(CSc2nnc(-c3ccncc3)o2)cc1 | 0 | 2 | 0 | -6 | 16 | -2
COC(=O)c1cc(S(=O)(=O)N2CCC(c3ccccc3)C2)c[nH]1 (centres undefined) | 8 | 3 | 3 | -4 | 3 | -4
CN1CCN(c2ccc(S(=O)(=O)N3CCCCC3)cn2)CC1 | 0 | 6 | -6 | -6 | 2 | -5
NS(=O)(=O)c1ccc(CCNC(=O)CCCCCn2c(=S)[nH]c3ccc(Br)cc3c2=O)cc1 | 7 | 4 | 0 | 13 | -9 | 41*
COCCNC(=O)C1(C)CCCN(C(=O)c2ccc3snnc3c2)C1 (centres undefined) | 0 | -3 | -4 | 7 | 5 | -7
CSc1ccc(CN2CCC(n3nccc3NC(=O)C3CCOC3)CC2)cc1 (centres undefined) | 1 | -5 | -3 | 10 | 8 | -8
O=C(CCCOC(=O)c1cccnc1Cl)c1ccc(Br)cc1 | 5 | -22 | -4 | 22 | 4 | 3
O=S1(=O)CCO[C@H]2Cc3ccccc3[C@H]2N1Cc1ccc(F)cc1 | 0 | -8 | -3 | -7 | 0 | 0
O=C(NCC(c1ccco1)N1CCCC1)c1ccccc1Sc1ccc(C(F)(F)F)cc1[N+](=O)[O-] (centres undefined) | 1 | 0 | -8 | 2 | -28 | 95*
CC(O)(c1ccncc1)c1nc(-c2cccc(C(F)(F)F)c2)cs1 (centres undefined) | 7 | 6 | -2 | 5 | -11 | 30*
Cc1ccc2nc3n(c(=O)c2c1)CCCCC3 | 0 | -5 | -8 | 8 | -19 | 19*
CN(C)c1ccc(CNn2cnnc2SCC(=O)NC(C)(C)C)cc1 | 6 | 14 | -2 | 9 | -14 | 42*
